A selection: hits, their analogues and other compounds. The true share with any hit is near 5.7%.
PI5P4Ka inh = qHTS for Inhibitors of phosphatidylinositol 5-phosphate 4-kinase (PI5P4K); Phosphatidylinositol 5-phosphate 4-kinase type-2 alpha (Homo sapiens), P48426; 1.2% of 330,000 active; PI5P4Kalpha enzyme, ADP-Glo luminescence, 60 min; active compounds read low; max response, %; active means max response of -50% or lower; inconclusive means between -30% and -50%; inactive means -30% or higher; further: value at the top dose of about 77 µM
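PI5P4Kalpha ADP-Glo assay; 5 microM ATP final; 60 min RT reaction; HEPES pH 7.4/EGTA/CHAPS, 5% DMSO; controls lacking substrate or enzyme; luminescent end-point.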
BAZ2B inh = qHTS Assay for Inhibitors of BAZ2B; AlphaScreen BAZ2B-H3K14Ac peptide displacement; Potency, µM (series often up to 114 µM), actives largely listed as inhibitors; 4.4% of 360,000 active; AID 504333, 2011; further: nearly all actives have a fitted effect of over 60% in size
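Compounds, titrated to a top concentration of 110 uM, were incubated 30 min at room temperature with preformed BAZ2B/acetyl-K14 H3 peptide complex (50 nM each). Proximity signal was measured by AlphaScreen after 20 min with beads.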
L3MBTL1 inh = qHTS Assay for the Inhibitors of L3MBTL1; AlphaScreen L3MBTL1–H3K9me1 peptide binding; Lethal(3)malignant brain tumor-like protein 1 (Homo sapiens), Q9Y468; Potency, µM (top dose mostly 57.1 µM), hits mostly inhibitors; AID 485360, 2010; 0.66% of 230,000 active; further: nearly all actives have a fitted effect of over 60% in size
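L3MBTL1 50 nM + b-AHA-H3(1-15)K9me1 75 nM, 30 min RT; compound added, 30 min RT; streptavidin donor/Ni-chelate acceptor beads 10 ug/mL each final, 30 min RT dark; AlphaScreen read.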
HP1b chromo inh = HTS for Inhibitors of HP1-beta Chromodomain Interactions with Methylated Histone Tails. Chromobox protein homolog 1 (Homo sapiens), P83916. 0.56% of 390,000 active. Potency, µM (titrated, usually from 114 µM), hits mostly inhibitors. AlphaScreen HP1-beta / biotin-H3K9me3 peptide binding; further: nearly all actives have a fitted effect of over 70% in size
Target sequence (P83916 whole entry, looked up): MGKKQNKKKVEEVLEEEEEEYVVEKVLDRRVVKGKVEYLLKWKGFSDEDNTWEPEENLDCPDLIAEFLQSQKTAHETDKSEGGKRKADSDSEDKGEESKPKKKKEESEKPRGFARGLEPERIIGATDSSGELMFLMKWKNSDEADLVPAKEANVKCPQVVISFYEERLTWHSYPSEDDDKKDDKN
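AlphaScreen: HP1-beta (50 nM) preformed 30 min with biotin-H3(1-18)K9me3 peptide (50 nM) in PBS pH 7.4, 0.01% Tween-20. Compound added for 30 min at RT, then streptavidin donor/nickel chelate acceptor beads (10 ug/mL) for 30 min.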
JMJD2A Tudor inh = qHTS Assay for Inhibitors of JMJD2A-Tudor Domain; AlphaScreen JMJD2A-Tudor / H3K4me3 peptide binding; Potency, µM (highest dose often 114 µM), actives largely listed as inhibitors; 4.4% of 390,000 active; AID 504339, 2011; further: nearly all actives have a fitted effect of over 50% in size
JMJD2E inh = qHTS Assay for Inhibitors of Human Jumonji Domain Containing 2E (JMJD2E); Lysine-specific demethylase 4E (Homo sapiens), B2RXH2; AID 2147, 2009; Potency, µM (highest dose often 57.1 µM), usual class: inhibitors; JMJD2E catalytic domain, FDH-coupled NADH fluorescence (FDH is formaldehyde dehydrogenase); 1.6% of 230,000 active; active means well fitted inhibition curve with a large enough effect, not every such curve was filed as active; inconclusive means small, poorly fitted or top-dose-only effect, or another doubt; inactive means no such curve, though single readings can be large or run the other way; further: nearly all actives have a fitted effect of over 50% in size
Target sequence (B2RXH2 1-337 limits assumed): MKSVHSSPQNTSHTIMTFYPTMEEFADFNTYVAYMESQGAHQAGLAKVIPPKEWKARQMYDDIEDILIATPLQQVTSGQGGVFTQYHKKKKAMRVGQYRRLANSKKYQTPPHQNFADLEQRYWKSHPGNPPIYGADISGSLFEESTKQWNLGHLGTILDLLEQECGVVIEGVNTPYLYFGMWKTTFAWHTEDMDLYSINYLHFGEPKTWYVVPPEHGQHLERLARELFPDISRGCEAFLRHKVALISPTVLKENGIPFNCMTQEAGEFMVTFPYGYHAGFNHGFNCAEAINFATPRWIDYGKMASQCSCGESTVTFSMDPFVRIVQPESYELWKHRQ
Numbers stand for hits; - = inactive; ? = inconclusive; . = no result given. Unless noted, the call rests on the fitted dose curve; in most records, active means well fitted inhibition curve with a large enough effect; inconclusive means small, poorly fitted or top-dose-only effect; inactive means no such curve, though single readings can be large or run the other way.

SMILES | PI5P4Ka inh | BAZ2B inh | L3MBTL1 inh | HP1b chromo inh | JMJD2A Tudor inh | JMJD2E inh
CCOC(=O)N1CCC(N2C(=O)c3ccccc3C2Nc2cc(OC)c(OC)c(OC)c2)CC1 (stereo unspecified) | - | - | - | - | - | -
CCOC(=O)c1ccc(S(=O)(=O)N2CCN(C3CCCC3)CC2)cc1 | - | - | - | - | - | -
O=C(Nc1ccc(F)c(Cl)c1)C1CCN(S(=O)(=O)c2ccc3c(c2)CCCN3C(=O)C2CCC2)CC1 | . | - | . | - | ? | .
CC([NH2+][O-])C(C)(C)NO (stereo unspecified) | - | ? | - | ? | 22.4µM | -
CNC(=O)c1cnn2c(C)cc(C)nc12 | . | . | . | . | - | .
CCOC(=O)CSc1nnc(N)s1 | - | - | - | - | 56µM | -
Cn1nnnc1Sc1ncnc2scc(-c3ccccc3F)c12 | . | . | . | . | - | .
CC1(C)CC(=O)c2cc(-c3nc(-c4ccc(Cl)cc4)cs3)c(=O)[nH]c2C1 | . | - | . | - | - | .
CCOc1ccccc1CN1CCc2nc(N3CCN(c4ccccc4F)CC3)ncc2C1 | . | 56µM | . | - | 79µM | .
C=CCn1c(Cc2cccs2)nnc1SCC(=O)c1ccc(F)cc1 | - | - | - | - | 56.2µM | -
Cc1cc(=O)n(C2CCS(=O)(=O)C2)[nH]1 (stereo unspecified) | - | - | - | - | - | 22.4µM
CCOC(=O)c1ccccc1NC(=O)Cn1ncc2c1-c1ccccc1OC2 | . | - | . | - | - | .
CCCNS(=O)(=O)c1ccc2nc(NC(=O)c3ccc(F)cc3)sc2c1 | . | - | . | ? | 50µM | .
O=C(CSc1nc(-c2ccccc2)cs1)Nc1nccs1 | - | ? | . | - | - | -
S=C(NCc1ccco1)Nc1cc(-c2ccccc2)[nH]n1 | - | 39.8µM | - | ? | ? | -
O=C1c2ccccc2NC(c2cccc([N+](=O)[O-])c2)N1O (stereo unspecified) | - | ? | . | - | - | .
Cc1ccc(C)c(Cn2cc(S(=O)(=O)c3ccc(Cl)cc3)c(=O)c3cc(F)ccc32)c1 | . | - | . | - | - | .
Cc1ccc2[nH]c(=O)c(-c3nc4cc(C)ccn4c3NCc3ccco3)cc2c1 | - | - | - | - | ? | 3.2µM
Cc1ccn2c(Nc3ccc4c(c3)OCO4)c(-c3ccccn3)nc2c1 | - | 12.6µM | 8.91µM | 50.1µM | 12.6µM | -
COc1cc(OC)c(NC(=O)c2cc(C)nc3c2c(C)nn3-c2ccc(C)cc2)cc1Cl | . | - | . | - | - | .
CCOC(=O)CSc1c(-c2cccs2)[nH]c2ccccc12 | - | - | - | - | - | -
COC(=O)c1ccccc1NC(=O)c1ccc2nccnc2c1 | ? | ? | - | - | ? | -
O=C1CCc2cc(S(=O)(=O)Nc3ccc4ncccc4c3)ccc2N1 | . | . | . | . | - | .
CCCCC(O)C(=O)Nc1cc(C(F)(F)F)ccc1Cl (stereo unspecified) | . | . | . | . | - | .
O=S1(=O)CCN(C2CCCCCCC2)CC1 | - | . | . | . | . | .
SMILES | PI5P4Ka inh | BAZ2B inh | L3MBTL1 inh | HP1b chromo inh | JMJD2A Tudor inh | JMJD2E inh
Cc1ccc(C(=O)NC2CCN(CC(=O)NC3CCC(C)CC3)CC2)cc1 (stereo unspecified) | - | - | . | - | - | .
N#C/C(=C/c1ccccc1[N+](=O)[O-])c1nc(C2CC2)cs1 | - | 10µM | ? | ? | 89µM | -
Cc1cc(C)c2c(NC(N)=S)n[nH]c2n1 | - | - | . | - | 32µM | -
CCCN(C)C[C@@H]1OCc2cnnn2CCCC(=O)N([C@H](C)CO)C[C@H]1C | - | . | . | . | . | .
O=[N+]([O-])c1ccc(C2Nc3cccc4cccc(c34)N2)cc1 | - | 45µM | - | ? | ? | -
O=S(=O)(Nc1ccc(N2CCCCC2)cc1)c1ccccc1 | - | 50µM | - | ? | ? | -
CCN1CCN(C2=C(NS(=O)(=O)c3ccccc3)C(=O)c3ccccc3C2=O)CC1 | - | ? | . | - | - | .
C#CCOCCOCCOCCNc1nc(N2CCN(C(=O)[C@H](CCC(=O)O)n3cc(C(N)CC(C)C)nn3)CC2)nc(N2CCN(C(=O)[C@H](CCC(=O)O)n3cc(C(N)CC(C)C)nn3)CC2)n1 (stereo partly specified) | - | 79.4µM | - | - | 79.4µM | -
CCOC(=O)c1c(NC(=O)C(C)Sc2cn(CCNC(=O)c3ccc(OC)cc3)c3ccccc23)sc2c1CCC2 (stereo unspecified) | . | ? | . | - | - | .
Cc1cccc(NC(=O)CN2C(=O)N/C(=C/c3ccc(C)o3)C2=O)c1 | -51 | - | - | - | 79µM | -
CCc1ccc(CNC(=O)Cn2nc(-c3ccc(Cl)cc3)ccc2=O)cc1 | . | - | . | - | - | .
COc1ccc(N2CCCC2)c(NC(=O)c2ccc(Br)o2)c1 | - | ? | . | ? | 50.1µM | .
CCOC(=O)C1CCN(Cc2cc(C(C)(C)C)c(O)c(C(C)(C)C)c2)CC1 | - | - | - | - | - | -
O=C(NC[C@H]1CCCCN1)c1cc(OCC(F)(F)F)ccc1OCC(F)(F)F | . | . | . | . | . | -
CSc1ccc(Cl)c(C(=O)OCC(=O)N(C)CCC#N)c1 | - | - | - | - | - | ?
CC1CCC2(CC1)NC(=S)N(C(C)(C)C)N2 (stereo unspecified) | ? | - | - | - | ? | ?
CCOC(=O)c1c(-c2ccccc2)csc1NC(=O)CCN1CCOCC1 | - | 50µM | - | ? | 2µM | -
CCOC(=O)c1c(C)[nH]c(C)c1S(=O)(=O)N1CCC(C(=O)Nc2ccc(C)cn2)CC1 | . | - | . | - | - | .
N#Cc1c(N)n(-c2ccc(N)cc2)c2nc3ccccc3nc12 | - | - | - | - | - | -
CCCC1NC(=O)c2cccnc2-n2c1nc1cc(C)cc(C)c1c2=O (stereo unspecified) | - | . | . | . | . | .
CN(C)c1ccc(N2CN=C3SCC(=O)N3C2)cc1 | - | 25.1µM | - | 56.2µM | 50.1µM | ?
CCOC(=O)C1CCC(CN(Cc2ccc(Cl)cc2)S(=O)(=O)c2cccc(Cl)c2C)CC1 (stereo unspecified) | . | - | . | - | - | .
Cc1ccn2cc(-c3ccc(O)c(O)c3)nc2c1 | - | 70.8µM | . | ? | 39.8µM | .
COc1cc(-c2nc3sccn3c2Nc2c(C)cccc2C)ccc1O | . | - | . | ? | 56.2µM | .
Cc1c(Cl)cccc1NC(=O)CSc1ncnc2c1sc1ccccc12 | . | - | . | - | - | .
Cc1cc(C(C)(C)C)ccc1OCCN(C)C | - | 28µM | - | ? | 7.9µM | ?
